Assay results as given in PubChem BioAssay (Tox21).
Results filed as inconclusive are left out. Calls of active or inactive are those of the source. Unless noted, calls come from the whole dose curve; as a rule, active = well fitted curve in the direction sought with a large enough effect in the repeat runs; inconclusive = weak or mixed curves; inactive = no such curve, though single readings can be large; an effect the other way counts as inactive or inconclusive.

Key:
[1] = qHTS assay to identify small molecule agonists of the peroxisome proliferator-activated receptor delta (PPARd) signaling pathway - cell viability counter screen (AID 743211); note: nearly all actives have a fitted effect of over 55% in size; note: potency is the fitted concentration of half-maximal effect
In short: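 Viability was measured as CellTiter-Glo luminescence (30 min, room temperature) in the same wells as the beta-lactamase readout. GeneBLAzer PPARd UAS-bla HEK293H cells received compound after 5 h plating and were incubated 17 h at 37 C.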

[2] = target: Peroxisome proliferator-activated receptor delta (Homo sapiens) (UniProt Q03181); assay: qHTS assay to identify small molecule agonists of the peroxisome proliferator-activated receptor delta (PPARd) signaling pathway (AID 743212; calls by dose curve; note: % is set by controls: 0 for no effect and ±100 for the full control effect)
Sequence of Peroxisome proliferator-activated receptor delta (Homo sapiens) (Q03181 whole entry, looked up): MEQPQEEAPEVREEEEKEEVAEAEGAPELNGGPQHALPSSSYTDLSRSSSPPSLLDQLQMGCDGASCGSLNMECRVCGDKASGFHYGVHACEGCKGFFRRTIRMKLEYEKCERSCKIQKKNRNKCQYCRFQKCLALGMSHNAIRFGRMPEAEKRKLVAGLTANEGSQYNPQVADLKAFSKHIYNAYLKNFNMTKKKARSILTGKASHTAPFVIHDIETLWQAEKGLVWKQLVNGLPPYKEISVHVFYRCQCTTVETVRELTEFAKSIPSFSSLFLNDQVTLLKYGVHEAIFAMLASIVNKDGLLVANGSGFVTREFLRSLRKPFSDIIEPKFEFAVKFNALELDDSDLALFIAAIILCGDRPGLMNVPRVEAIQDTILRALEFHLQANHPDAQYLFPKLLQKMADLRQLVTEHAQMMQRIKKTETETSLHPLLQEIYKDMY
In short: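 Beta-lactamase reporter read by fluorescence (LiveBLAzer B/G FRET, 2 h, room temperature). Test agents, in DMSO, incubated at 37 C with PPARd-bla HEK293H cells.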

[3] = qHTS assay to identify small molecule antagonists of the peroxisome proliferator-activated receptor delta (PPARd) signaling pathway - cell viability counter screen (AID 743213); note: % is set by controls: 0 for no effect and ±100 for the full control effect; nearly all actives have a fitted effect of over 50% in size
In short: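 Same-well viability: cells pre-incubated 5 h, dosed with compound plus 300 nM L165041, kept 17 h at 37 C, FRET substrate 2 h RT, then CellTiter-Glo 30 min RT and luminescence.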

[4] = target: Peroxisome proliferator-activated receptor delta (Homo sapiens) (UniProt Q03181); assay: qHTS assay to identify small molecule antagonists of the peroxisome proliferator-activated receptor delta (PPARd) signaling pathway (AID 743215; active = well fitted inhibition curve with a large enough effect in the signal ratio in the repeat runs, not every such curve was filed as active; the % refers to the signal ratio;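 note: cells stimulated with agonist L165041 at 300 nM final during compound exposure; series mostly up to about 62 µM; % is set by controls: 0 for no effect and ±100 for the full control effect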)
In short: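 Screen format: qHTS, antagonist mode. HEK293H PPARd-bla cells received compound and 300 nM L165041 (final), 17 h, 37 C. Beta-lactamase detected via FRET substrate fluorescence, 2 h, room temperature.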

[5] = qHTS assay to identify small molecule agonists of the farnesoid-X-receptor (FXR) signaling pathway - cell viability counter screen (AID 743218); note: nearly all actives have a fitted effect of over 45% in size; note: potency is the fitted concentration of half-maximal effect
In short: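 Same-well cytotoxicity check on FXR-UAS-bla HEK 293T cells: 5 h attachment, 16 h compound at 37 C, CellTiter-Glo luminescence read at room temperature after 30 min.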

[6] = qHTS assay to identify small molecule antagonists of the farnesoid-X-receptor (FXR) signaling pathway - cell viability counter screen (AID 743221; active = well fitted cell-killing curve with a large enough effect in the repeat runs, not every such curve was filed as active; note: nearly all actives have a fitted effect of over 50% in size; note: potency is the fitted concentration of half-maximal effect)
In short: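 Cytotoxicity counter screen run in the FXR-bla reporter wells: HEK 293T cells exposed to compound with 50 uM (final) chenodeoxycholic acid for 16 h, 37 C, then viability measured by CellTiter-Glo luminescence after 30 min, room temperature.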

[7] = qHTS assay to identify small molecule agonists of the vitamin D receptor (VDR) signaling pathway - cell viability counter screen (AID 743224); note: nearly all actives have a fitted effect of over 50% in size; note: potency is the fitted concentration of half-maximal effect
In short: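 Counter screen for cytotoxicity: VDR-bla cells at 2,000 cells/well, 16 h compound exposure, then CellTiter-Glo luminescence after the beta-lactamase measurement.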

[8] = qHTS assay to identify small molecule antagonists of the vitamin D receptor (VDR) signaling pathway - cell viability counter screen (AID 743225); note: nearly all actives have a fitted effect of over 50% in size; note: potency is the fitted concentration of half-maximal effect
In short: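 Cytotoxicity counter screen read by CellTiter-Glo luminescence (30 min, room temperature) in the same wells as the VDR-bla antagonist readout. HEK 293T VDR-UAS-bla cells had 16 h at 37C with compound and 3 nM (final) 1-alpha,25-dihydroxyvitamin D3, then 2 h with FRET substrate.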

[9] = qHTS assay to identify small molecule agonists of the NFkB signaling pathway - cell viability counter screen (AID 1159515; calls by dose curve; note: series mostly up to about 61 µM; % is set by controls: 0 for no effect and ±100 for the full control effect; nearly all actives have a fitted effect of over 55% in size)
In short: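 Counter screen run alongside the NFkB-bla agonist assay: ME-180 reporter cells exposed to compounds for 5 hr, then lysed with CellTiter-Glo in the same wells. Luminescence, read after 30 min, reflects viable cells.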

[10] = qHTS assay to identify small molecule agonists of the endoplasmic reticulum stress response signaling pathway (AID 1159516; active = well fitted activation curve with a large enough effect in the signal ratio in the repeat runs, not every such curve was filed as active; the % refers to the signal ratio; note: % is set by controls: 0 for no effect and ±100 for the full control effect)
In short: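 For this screen, HeLa cells stably carrying beta-lactamase under the ER stress response element received test compounds, positive controls or DMSO for 5 hr at 37 C; B/G FRET substrate was then added and dual-wavelength emission recorded.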

[11] = qHTS assay to identify small molecule agonists of the endoplasmic reticulum stress response signaling pathway - cell viability counter screen (AID 1159517; calls by dose curve)
In short: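 Cytotoxicity of test compounds toward ESRE-bla HeLa cells was assessed after 5 hr exposure. The luminescent CellTiter-Glo signal was measured 30 min after reagent addition.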

[12] = qHTS assay to identify small molecule antagonists of the retinoid-related orphan receptor gamma (ROR-gamma) signaling pathway - cell viability counter screen (AID 1159520)
In short: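 Tet-on ROR gamma CHO cells (1,000/well) were plated 4 hr, given compounds in DMSO for 2 hr at 37 C, then induced with 1 uM final doxycycline for 16 hr. Viability was read as ATP by CellTiter-Glo luminescence after 30 min.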

[13] = target: Nuclear receptor ROR-gamma (Homo sapiens) (UniProt P51449); assay: qHTS assay to identify small molecule antagonists of the retinoid-related orphan receptor gamma (ROR-gamma) signaling pathway (AID 1159521; note: nearly all actives have a fitted effect of over 50% in size; note: potency is the fitted concentration of half-maximal effect)
In short: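 Antagonist read-out: drop in luminescence (ONE-Glo) from an RORE-LUC reporter in CHO cells with doxycycline-inducible ROR-gamma; 2 hr compound pretreatment, 1 uM doxycycline, 16 hr incubation at 37 C.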

[14] = qHTS assay to identify small molecule agonists of the AP-1 signaling pathway - cell viability counter screen (AID 1159525; calls by dose curve; note: nearly all actives have a fitted effect of over 55% in size)
In short: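 Each titration point was normalised to DMSO and tetra n-octyl ammonium bromide controls. The read was Cell Titer Glo luminescence after 30 min at RT, following 5 h compound exposure of ME-180 AP-1-bla cells at 37 °C.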

[15] = qHTS assay to identify small molecule agonists of the AP-1 signaling pathway (AID 1159526; calls by dose curve; note: % is set by controls: 0 for no effect and ±100 for the full control effect)
[16] = qHTS assay to identify small molecule agonists of the NFkB signaling pathway (AID 1159509; active = well fitted curve in the direction sought with a large enough effect in the signal ratio in the repeat runs, not every such curve was filed as active; the % refers to the signal ratio)
In short: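 Beta-lactamase reporter assay run in quantitative high-throughput format on an NF-kB-responsive ME-180 line, with 5 hr compound treatment and a FRET-based blue/green fluorescence readout.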

[17] = target: Bile acid receptor (Homo sapiens) (UniProt Q96RI1); assay: qHTS assay to identify small molecule agonists of the farnesoid-X-receptor (FXR) signaling pathway (AID 743220; active = well fitted activation curve with a large enough effect in the signal ratio in the repeat runs, not every such curve was filed as active; the % refers to the signal ratio; note: % is set by controls: 0 for no effect and ±100 for the full control effect)
Sequence of Bile acid receptor (Homo sapiens) (Q96RI1 whole entry, looked up): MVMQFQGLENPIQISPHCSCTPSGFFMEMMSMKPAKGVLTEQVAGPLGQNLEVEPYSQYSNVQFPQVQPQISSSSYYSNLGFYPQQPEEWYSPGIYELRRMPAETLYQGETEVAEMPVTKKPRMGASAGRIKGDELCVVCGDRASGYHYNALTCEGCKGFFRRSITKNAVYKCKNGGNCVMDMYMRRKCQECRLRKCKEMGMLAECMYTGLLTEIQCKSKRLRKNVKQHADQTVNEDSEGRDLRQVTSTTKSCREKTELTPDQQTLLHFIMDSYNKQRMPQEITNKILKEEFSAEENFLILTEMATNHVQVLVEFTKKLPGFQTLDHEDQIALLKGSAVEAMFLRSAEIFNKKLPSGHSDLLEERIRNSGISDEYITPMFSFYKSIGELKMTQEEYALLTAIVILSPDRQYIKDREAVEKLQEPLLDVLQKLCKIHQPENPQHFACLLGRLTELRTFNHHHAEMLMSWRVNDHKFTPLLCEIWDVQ
In short: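 FXR-UAS-bla HEK 293T cells carrying a UAS-driven beta-lactamase reporter were plated for 5 h at 37C/5% CO2, then exposed to DMSO-dissolved Tox21 10K compounds for 16 h at 37C. A LiveBLAzer B/G FRET substrate was loaded for 2 h at room temperature before fluorescence reading.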

[18] = target: Vitamin D3 receptor (Homo sapiens) (UniProt P11473); assay: qHTS assay to identify small molecule antagonists of the vitamin D receptor (VDR) signaling pathway (AID 743223; active = well fitted inhibition curve with a large enough effect in the signal ratio in the repeat runs, not every such curve was filed as active; the % refers to the signal ratio; note: % is set by controls: 0 for no effect and ±100 for the full control effect)
Sequence of Vitamin D3 receptor (Homo sapiens) (P11473 whole entry, looked up): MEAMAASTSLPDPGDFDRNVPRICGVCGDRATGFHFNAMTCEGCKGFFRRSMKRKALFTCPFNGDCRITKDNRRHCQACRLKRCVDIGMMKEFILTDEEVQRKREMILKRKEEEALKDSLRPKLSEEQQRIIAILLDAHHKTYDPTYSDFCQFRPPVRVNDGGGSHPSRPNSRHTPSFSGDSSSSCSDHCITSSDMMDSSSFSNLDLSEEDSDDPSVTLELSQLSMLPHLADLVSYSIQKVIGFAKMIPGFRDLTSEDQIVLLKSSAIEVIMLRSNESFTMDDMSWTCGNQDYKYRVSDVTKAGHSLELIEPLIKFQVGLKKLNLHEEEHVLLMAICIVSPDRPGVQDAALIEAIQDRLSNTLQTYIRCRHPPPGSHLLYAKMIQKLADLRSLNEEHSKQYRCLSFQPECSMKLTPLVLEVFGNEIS
In short: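 Antagonist mode: compound added to VDR-bla cells alongside agonist 1alpha,25-dihydroxyvitamin D3 (3 nM final), incubation 16 h at 37C. Read-out is LiveBLAzer FRET fluorescence, 2 h at room temperature.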

[19] = target: Vitamin D3 receptor (Homo sapiens) (UniProt P11473); assay: qHTS assay to identify small molecule agonists of the vitamin D receptor (VDR) signaling pathway (AID 743222; calls by dose curve; note: % is set by controls: 0 for no effect and ±100 for the full control effect)
In short: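 Using LiveBLAzer B/G FRET detection, agonism was scored in VDR-bla cells exposed overnight (16 h, 37C) to DMSO-dissolved compounds; substrate incubation was 2 h at room temperature.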

[20] = target: Bile acid receptor (Homo sapiens) (UniProt Q96RI1); assay: qHTS assay to identify small molecule antagonists of the farnesoid-X-receptor (FXR) signaling pathway (AID 743217; active = well fitted inhibition curve with a large enough effect in the signal ratio in the repeat runs, not every such curve was filed as active; the % refers to the signal ratio; note: % is set by controls: 0 for no effect and ±100 for the full control effect)
In short: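 Quantitative HTS, beta-lactamase reporter format: FXR-UAS-bla HEK 293T cells co-treated 16 h at 37 °C with compounds and 50 uM final chenodeoxycholic acid, then read by B/G FRET fluorescence.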

CCOC(N)=O
inactive: Potency [1] | Potency [2] | Potency [3] | Potency [4] | Potency [5] | Potency [6] | Potency [7] | Potency [8] | Potency [9] | Potency [10] | Potency [11] | Potency [12] | Potency [13] | Potency [14] | Potency [15]

O=CC(=O)c1ccccc1
inactive: Potency [1] | Potency [2] | Potency [4] | Potency [5] | Potency [6] | Potency [7] | Potency [8] | outcome [16] | Potency [12] | Potency [14]

CCCc1cc(=O)[nH]c(=S)[nH]1
inactive: Potency [1] | Potency [2] | Potency [3] | Potency [4] | Potency [5] | Potency [6] | Potency [7] | Potency [8] | Potency [9] | Potency [10] | Potency [11] | Potency [12] | Potency [13] | Potency [14] | Potency [15]

Nc1ccc2c(c1)CN1C(=O)c3ccccc3C1=N2
inactive: Potency [1] | Potency [5] | outcome [17] | Potency [7] | Potency [8] | outcome [16] | Potency [11] | activity change, negative = inhibition [13] -8.87% [at 19 µM] | activation [15] -1.9% [at 15.8 µM]

NC(=O)n1c(O)c(C(=O)c2cccs2)c2cc(Cl)ccc21
inactive: Potency [1] | Potency [5] | outcome [17] | Potency [6] | Potency [8] | outcome [16] | Potency [11] | Potency [14] | Potency [15]
active: Potency [13] 6.68 µM

COc1cccc(O)c1O
inactive: Potency [1] | Potency [2] | Potency [4] | Potency [5] | Potency [6] | Potency [18] | Potency [8] | outcome [16] | Potency [11] | Potency [14]
active: Potency [7] 57.1 µM | Potency [13] 63.5 µM

COc1ccc2cc(S(=O)(=O)N[C@H](CC(=O)N[C@H](Cc3ccc(CN4[C@H](C)CCC[C@@H]4C)cc3)C(=O)N(C)C(C)C)c3ccc4c(c3)OCO4)ccc2c1
inactive: outcome [17] | Potency [19] | outcome [16]
active: Potency [1] 14.7 µM | Potency [5] 26.1 µM | Potency [6] 52 µM | Potency [7] 52 µM | Potency [8] 20.7 µM | Potency [13] 13 µM

CN(N=O)C(=O)N[C@@H]1[C@@H](O)[C@H](O)[C@@H](CO)O[C@@H]1O
inactive: Potency [1] | Potency [2] | Potency [3] | Potency [4] | Potency [20] | Potency [5] | outcome [17] | Potency [6] | Potency [19] | Potency [18] | Potency [7] | Potency [8] | Potency [9] | Potency [10] | Potency [11] | Potency [12] | Potency [13] | Potency [14] | Potency [15]

O=c1[nH]cnc2c1ncn2[C@H]1CC[C@@H](CO)O1
inactive: Potency [1] | Potency [2] | Potency [3] | Potency [4] | Potency [5] | Potency [6] | Potency [7] | Potency [8] | Potency [9] | Potency [10] | Potency [11] | Potency [12] | Potency [13] | Potency [14] | Potency [15]
